MEKK2wt PB1 HTS: modulators of MEK5 binding to wildtype MEKK2, primary screen, biochemical, multiplex bead flow cytometry, Alexa488-MEK5. AID 1531, 2009. Alexa488-MEK5 binding to MEKK2 WT; actives lie on both sides. actives 1.1% (n = 290,000). binding response (% of control), % at 10 µM. Mitogen-activated protein kinase kinase kinase 2 (Homo sapiens), Q9Y2U5; in the data active = binding response below about 67% or above about 130%
MEKK2 mut-MEK5: MEK5 binding signal on mutant MEKK2 PB1, primary screen, biochemical, multiplex bead flow cytometry, Alexa488-MEK5 | Alexa488-MEK5 binding to MEKK2 mutant | actives 0.35% (n = 290,000) | percent response, % at 10 µM | AID 1530, 2009; in the data active = percent response above about 24%, passing the limit was not always enough
Pf gametocyte: late stage P. falciparum gametocyte viability inhibitors, primary screen, ATP luminescence, HTS; P. falciparum stage V gametocytes, 24 h; inhibition, % at 10.9 µM; actives 0.065% (n = 150,000); AID 743093, 2013;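 active = inhibition above the mean plus 3 SD of compounds within the control limits, set per campaign, cut at about 38% in these data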;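 note: 0% = DMSO wells and 100% = medium only without gametocytes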
MEKK3 PB1 HTS: modulators of MEKK3-MEK5 PB1 binding, primary screen, biochemical, wildtype MEKK3, multiplex bead flow cytometry, Alexa488-MEK5; Mitogen-activated protein kinase kinase kinase 3 (Homo sapiens), Q99759; bead-based flow cytometry, Alexa488-MEK5 binding to MEKK3; actives lie on both sides; 0 = blocked by unlabeled MEK5, 100 = vehicle; binding response (% of control), % at 10 µM; actives 1.4% (n = 290,000); AID 1529, 2009;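 active = binding response more than 3 SD above or below the average of its plate-row segment, actives on both sides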;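 note: Alexa488 bead fluorescence after subtracting the streptavidin-only scavenger bead signal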
Target sequence (Q99759 whole entry, looked up): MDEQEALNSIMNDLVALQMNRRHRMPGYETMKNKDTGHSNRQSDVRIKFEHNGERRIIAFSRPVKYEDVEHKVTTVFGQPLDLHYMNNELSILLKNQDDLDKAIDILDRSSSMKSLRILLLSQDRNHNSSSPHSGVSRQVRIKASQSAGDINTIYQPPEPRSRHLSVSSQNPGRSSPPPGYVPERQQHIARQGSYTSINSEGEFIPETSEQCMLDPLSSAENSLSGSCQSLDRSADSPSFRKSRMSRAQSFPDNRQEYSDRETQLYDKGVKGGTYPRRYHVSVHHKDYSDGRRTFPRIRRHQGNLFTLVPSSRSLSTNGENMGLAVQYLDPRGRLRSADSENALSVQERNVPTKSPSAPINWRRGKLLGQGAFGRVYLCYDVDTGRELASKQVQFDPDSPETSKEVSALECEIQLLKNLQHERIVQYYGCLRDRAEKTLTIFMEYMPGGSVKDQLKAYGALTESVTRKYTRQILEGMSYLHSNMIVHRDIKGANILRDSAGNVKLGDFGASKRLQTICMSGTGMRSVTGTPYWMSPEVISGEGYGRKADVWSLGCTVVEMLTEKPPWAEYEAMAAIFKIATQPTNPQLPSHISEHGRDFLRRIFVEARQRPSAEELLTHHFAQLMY
Arbovirus inh: antivirals against arbovirus infection, primary screen, cell-based, full library, 10K replicate subset | arbovirus infection cell-based antiviral screen | inhibition, % at 10 µM | actives 0.37% (n = 200,000) | AID 1251, 2008; in the data active = inhibition above about 30%
MEKK2wt confirm: modulators of MEK5 binding to wildtype MEKK2, confirmation, biochemical, single concentration, multiplex bead flow cytometry; shares compounds with MEKK3 PB1 HTS; Alexa488-MEK5 binding to MEKK2 WT; actives lie on both sides; binding response (% of control), % at 10 µM; actives 2.4% (n = 5,900); AID 1892, 2009; in the data active = binding response below about 16% or above about 210%; inactive = in between
MEKK2mut confirm: mutant MEKK2 PB1-MEK5 binding signal retest – biochemical, single concentration, multiplex bead flow cytometry, confirmation; shares compounds with MEKK3 PB1 HTS; Alexa488-MEK5 binding to MEKK2 mutant; actives 2% (n = 5,900); percent response, % at 10 µM; in the data active = percent response mostly above about 71%, no sharp cut-off; inactive = mostly below about 38%;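 note: higher means compound restores mutant binding toward wildtype level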
MEKK3 confirm: MEKK3 wild-type PB1 binding to MEK5, inhibitors, confirmation, biochemical, bead multiplex flow cytometry, single concentration, wildtype. binding response (% of control), % at 10 µM. actives 1.8% (n = 5,900). shares compounds with MEKK3 PB1 HTS. Alexa488-MEK5 binding to MEKK3; active compounds read low;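 active = binding response below 72% of control, or above a set upper limit, though filed actives all read lower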;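 note: 100% = DMSO only wells and 0% = binding blocked by excess unlabeled MEK5; lower values mean stronger disruption of MEK5 binding to MEKK3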
Numbers without * were called inactive; x = no result shown; [ ] = another dose, or the depositor's remark. In the library only some 2.4% were active in any assay of this set; here they are far more common.

SMILES | MEKK2wt PB1 HTS | MEKK2 mut-MEK5 | Pf gametocyte | MEKK3 PB1 HTS | Arbovirus inh | MEKK2wt confirm | MEKK2mut confirm | MEKK3 confirm
O=C(/C=C/c1cccs1)N1CCN(c2ccc(F)cc2)CC1 | 62*[inhibitor] | -30 | 13 | 76 | x | 100 | 0 | 100
Cc1ccccc1C(=O)Nc1ccc2c(c1)nc(CCNC(=O)c1ccco1)n2C | 108 | 5 | x | 104 | x | x | x | x
CC(C(=O)NCc1cccnc1)N1C(=O)c2ccccc2C1=O (centres undefined) | 121 | 10 | 6 | 126* | 3 | 95 | -2 | 99
Cc1ccc(C)c(NC(=O)CN(C)S(=O)(=O)c2cccc3cccnc23)c1 | 91 | -5 | -10 | 98 | x | x | x | x
CSc1ccc(-c2nc(CN3CCCCC3c3cccnc3)c(C)o2)cc1 (centres undefined) | 102 | 6 | 3 | 98 | 8 | x | x | x
Cc1cc2cc(CNS(=O)(=O)c3ccccc3)ccc2n1C | 39*[inhibitor] | -20 | x | 61 | -9 | 50 | -14 | 73
Cc1cc(C)cc(OCC(=O)Nc2cnn(CCCC(=O)O)c2)c1 | 91 | -7 | x | 88 | x | x | x | x
Cc1cc(NC(=O)CCN2CCN(C/C=C/c3ccccc3)CC2)ccc1Br | 149* | 18 | x | 112 | x | 152 | 20 | 109
CC(C)OC(=O)CC1C(=O)NCCN1C(=S)NC(=O)c1ccc(F)cc1 (centres undefined) | 98 | 3 | -30 | 99 | 6 | x | x | x
COC(=O)CCC(=O)OC1(C)C(=O)C2=CN(Cc3ccc4c(c3)OCO4)C(c3ccc(OC)cc3)=CC2=C(Br)C1=O (centres undefined) | x | 53* | x | 83 | x | 102 | 0 | 104
CC(C)C[C@@]12C(=O)N(c3cccc(Br)c3)C(=O)N1[C@H](c1ccc(F)cc1)[C@@H]1C(=O)N(C3CCCCC3)C(=O)[C@@H]12 | x | x | 9 | x | x | x | x | x
O=C(NCCc1ccccc1)c1cccc([N+](=O)[O-])c1 | 107 | 0 | -54 | 130* | -6 | 101 | 4 | 102
O=C1CCC([N+](=O)[O-])C(c2ccc(Br)cc2)N1 (centres undefined) | 105 | 1 | x | 133* | -9 | 95 | -6 | 101
CN1CCN(CC(O)COc2ccc(C34CC5CC(CC(C5)C3)C4)cc2)CC1 (centres undefined) | 235* | 56* | -4 | 116 | -32 | 201 | 81* | 117
Cc1ccccc1C1NC(c2ccccc2C)C(C)C(=O)C1C (centres undefined) | 105 | 4 | x | 107 | x | x | x | x
CC(=O)N1CCN(C(=S)c2cccc([N+](=O)[O-])c2)CC1 | 109 | 0 | -15 | 132* | 0 | 45 | -14 | 72
O=C(NCCN1C(=O)S/C(=C\c2cccnc2)C1=O)C1=NN(c2ccccc2)C(=O)CC1 | 100 | -1 | -41 | 99 | -5 | x | x | x
O=C(c1cc2cc([N+](=O)[O-])ccc2oc1=O)N1CCN(C2CCCCC2)CC1 | 80 | -7 | 25 | 71 | 1 | x | x | x
COc1ccccc1NC(=O)N1CCCC1C(=O)NCCc1ccccc1 (centres undefined) | 97 | -3 | x | 89 | x | x | x | x
CN(C)S(=O)(=O)c1cccc(NC(=O)CSc2nc3ccccc3n2-c2ccccc2)c1 | 110 | -1 | 1 | 153* | -27 | 104 | -3 | 104
Cc1cccc(C)c1NC(=O)[C@@]1(CC(=O)O)CC(/C=C/c2ccccc2)=NO1 | 100 | 3 | x | 100 | x | x | x | x
CCN1CCN(Cc2ccc(NC(=O)c3ccc(C)c(NC(=O)c4cccc5[nH]ccc45)c3)cc2C(F)(F)F)CC1 | 124 | 74* | -20 | 106 | x | 187 | 55 | 100
CCn1c(SCC(=O)O)nc2sc3c(c2c1=O)CCC3 | -1.0*[inhibitor] | -9 | x | 1.0*[inhibitor] | 13 | 96 | -6 | 101
CCc1nn2c(=O)c(S(=O)(=O)Nc3ccc(C(C)C)cc3)c(C)nc2s1 | 106 | 7 | x | 104 | x | x | x | x
CC(OC(=O)C(C)N1C(=O)C2C3C=CC(C4CC34)C2C1=O)C(=O)c1ccccc1 (centres undefined) | 111 | 1 | 9 | 145* | -6 | 101 | 3 | 99
SMILES | MEKK2wt PB1 HTS | MEKK2 mut-MEK5 | Pf gametocyte | MEKK3 PB1 HTS | Arbovirus inh | MEKK2wt confirm | MEKK2mut confirm | MEKK3 confirm
CN(CCCN1CCCCC1)C(=O)CCc1nnc(C2CCCCC2)o1 | 95 | -4 | 0 | 99 | 4 | x | x | x
O=C(O)c1ccc(N2C(=O)CSC2=S)cc1 | x | x | 9 | x | x | x | x | x
COc1cc(OC)cc(C(=O)OCCCOC(=O)c2cc(OC)cc(OC)c2)c1 | 101 | 2 | x | 105 | x | x | x | x
CC(=O)Nc1ccc(Sc2ncnc3scc(-c4ccccc4)c23)cc1 | 99 | -1 | -1 | 128* | -19 | 102 | 5 | 104
COc1cccc(NC(=O)N2CCC(n3nnc4ccccc43)CC2)c1 | 89 | 2 | 4 | 95 | -5 | x | x | x
NCCc1c(-c2ccccc2)n(-c2ccccc2)c2ccccc12 | 197* | 62* | x | 108 | -30 | 155 | 35 | 111
CCCCCCCCC1=NCCc2c1[nH]c1ccccc21 | 159* | 54* | x | 99 | x | 157 | 25 | 100
O=C(CN1N=C(c2ccc(Cl)cc2)CCC1=O)NCc1cccnc1 | 110 | 1 | 10 | 142* | -7 | 99 | -2 | 103
CC(OC(=O)c1cccs1)C(=O)NCc1ccccc1 (centres undefined) | 121 | 9 | 15 | 131* | 2 | 97 | -3 | 101
CCOc1cc(C(=O)NC(C)CCc2ccccc2)cc(OCC)c1OCC (centres undefined) | 114 | 7 | -12 | 106 | x | x | x | x
CCOc1ccc(N(CC(=O)N2CCN(Cc3ccccc3)CC2)S(C)(=O)=O)cc1 | 101 | 1 | x | 101 | x | x | x | x
C#CCOCCOCCOCCNc1nc(N2CCN(C(=O)C([C@@H](C)CC)n3cc(C(N)CC(C)C)nn3)CC2)nc(N2CCN(C(=O)[C@H](CCC(=O)O)n3cc(C(N)Cc4ccc(O)cc4)nn3)CC2)n1 (some centres undefined) | 113 | 9 | x | 105 | 2 | x | x | x
C=C(C)CN(CC)C(=O)CCc1nnc(CCc2c[nH]c3ccccc23)o1 | 103 | 4 | -9 | 105 | -2 | x | x | x
NCC12CC3CC(C1)CC(c1ccc(Cl)cc1)(C3)C2 | 155* | 26 | 10 | 98 | -31 | 147 | 29 | 102
